Screening data as filed in PubChem.
Sm TGR inh: inhibitors of Schistosoma mansoni thioredoxin glutathione reductase | Q962Y6 | purified TGR, DTNB reduction, TNB absorbance 405 nm | Potency, µM (series often up to 114 µM), hits mostly inhibitors | 360,000 tested, 3% active | AID 485364; also: nearly all actives have a fitted effect of over 60% in size
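First, TGR (20 nM dispensed) and NADPH were mixed with compound. Second, a 15 min room-temperature incubation followed. Third, further NADPH and then DTNB were added to start the reaction. Finally, TNB absorbance was monitored kinetically.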
Pf growth 48h: P. falciparum growth inhibition at 48 hours (one generation). AID 504832. 310,000 tested, 5.9% active. Potency, µM (top dose mostly 28.7 µM), most hits filed as inhibitors. P. falciparum luciferase growth in erythrocytes, 48 h
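Luciferase-expressing P. falciparum in infected erythrocytes (2% hematocrit, 0.1% parasitemia final) in RPMI 1640/0.5% Albumax were exposed to compound for 48 hours at 37 C, 5% CO2; growth read as luminescence.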
AMA1-RON2 inh: AMA1-RON2 (P. falciparum) interaction inhibition; AlphaScreen AMA1-biotinylated RON2 peptide binding; 360,000 tested, 0.2% active; Potency, µM (top dose mostly 58.2 µM), hits mostly inhibitors; also: nearly all actives have a fitted effect of over 45% in size
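AMA1 (3D7) with his tag at 25 nM final met compounds first, then biotinylated RON2 peptide at 25 nM; detection used donor plus acceptor beads, 10 µg/mL apiece, read by AlphaScreen after 30 min at room temperature.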
NS1 function inh: blocks influenza NS1 protein function. Potency, µM (highest dose often 46.1 µM). 270,000 tested, 0.4% active. AID 2326; calls by dose curve; also: actives are rising curves; nearly all actives have a fitted effect of over 50% in size
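In this qHTS, NS1 from influenza A is expressed in budding yeast, where it slows growth. Cells are switched from glucose to 2% galactose medium (pH 6.0, -URA), treated with compound, and growth recovery is read at OD600.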
Pf growth 96h: inhibits malaria parasite growth, 96 h; 320,000 tested, 6.9% active; Potency, µM (doses to about 28.7 µM), usual class: inhibitors; AID 504834; P. falciparum luciferase reporter growth, 96 h
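Parasite growth measured via integrated firefly luciferase reporter in P. falciparum. Infected erythrocytes at 2% hematocrit, 0.05% parasitemia final were treated 96 hours at 37 C under 5% CO2, and luminescence was read.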
A number is an active result; i = inactive; ? = inconclusive; nt = no result given; [ ] = remark or other dose. The list is not random: actives were taken first. Their share in the collection is about 11%. Unless noted, calls follow the shape of the dose curve; as a rule, active = well fitted curve in the direction sought with a large enough effect; inconclusive = small, poorly fitted or top-dose-only effect, or another doubt; inactive = no such curve, though single readings can be large; an effect the other way counts as inactive or inconclusive.

SMILES | Sm TGR inh | Pf growth 48h | AMA1-RON2 inh | NS1 function inh | Pf growth 96h
CCCN1C(=O)/C(=N\OCC(=O)Nc2ccc(C(C)C)cc2)c2ccccc21 | i | i | i | i | i
Oc1ccc(N=Nc2ccc(Br)cc2)c(O)c1 | i | ? | i | i | 1.85µM
CCOC(=O)N1CCN(Cc2nc3c(c(=O)n(C)c(=O)n3C)n2Cc2ccccc2C)CC1 | i | 10.4µM | i | i | ?
Cc1ccc(Cn2nnnc2CN2CCC(O)(c3ccccc3F)CC2)cc1 | i | 14.7µM | i | i | i
CNc1cncc(-c2cc(OC)ccc2OC)n1 | nt | nt | i | nt | nt
COc1cc2cc(CCCOC(=O)c3ccc(F)cc3)oc(=O)c2cc1OC | ? | i | i | nt | ?
O=C(C1CCC(CNS(=O)(=O)c2ccccc2)CC1)N1CCOCC1 (stereo not given) | i | i | i | i | i
COc1ccc(OC)c(C(C(=O)NCc2ccco2)N(C(=O)Cn2nnc3ccccc32)C2CC2)c1 (stereo not given) | i | ? | i | i | ?
CCOc1ccc(/C=c2\sc3nc(-c4ccco4)nn3c2=O)cc1OCC | ? | i | i | ? | ?
CCS(=O)(=O)N1N=C(c2ccc(C)cc2)CC1c1cc2ccc(OC)cc2nc1Cl (stereo not given) | i | nt | nt | nt | nt
COc1ccc(-c2cc(C(=O)Nc3c(C)n(C)n(-c4ccccc4)c3=O)c3ccccc3n2)c(OC)c1 | i | 12µM | i | i | 15µM
CCOc1ccc(NC(=O)CN(C)C(=O)c2cc3c(s2)CCC3)cc1OCC | nt | nt | i | nt | nt
CCN1C(=NCCc2c[nH]c3ccccc23)N[C@@H](c2ccccc2)[C@H](C(=O)OC)[C@H]1C | 44.7µM | ? | i | i | i
Cc1ccc(Cn2nnnc2CN2CCC(n3nnc4cc(C(F)(F)F)ccc43)CC2)cc1 | i | ? | i | i | i
CCOC(=O)C1CCN(C(=O)Cn2cnc3sc(C)c(S(=O)(=O)N4CCC(C)CC4)c3c2=O)CC1 | i | 4.15µM | i | i | i
COc1ccccc1N(C(=O)c1snc(C(N)=O)c1N)C(C(=O)NC1CCCCC1)c1cccc(OC)c1OC (stereo not given) | i | 8.3µM | i | i | i
CC(C)c1nnc(NC(=O)c2cccs2)s1 | i | i | i | i | i
O=S(=O)(NCc1ccco1)c1ccc2ccccc2c1 | i | i | i | i | i
CCn1c(O)c(N=NC(=O)C(O)c2ccccc2)c2ccccc21 (stereo not given) | i | i | i | i | i
O=C(c1cc(-c2ccccc2Cl)nc2ccccc12)N1CCOCC1 | i | i | i | i | 0.37µM
COc1cc2c(C(=O)NCc3ccc(C)o3)cn(CC(C)C)c(=O)c2cc1OC | 10µM | ? | i | i | ?
C=CCSc1nnc(CCc2ccccc2)n1N | i | i | i | nt | ?
CC(CCc1ccc(O)cc1)NCCC(c1ccccc1)c1ccccc1 (stereo not given) | i | ? | i | i | ?
CCCN1C(=O)/C(=N\OCC(=O)NC23CC4CC(CC(C4)C2)C3)c2ccccc21 | i | 15µM | i | i | ?
COc1ccc(NC(=S)NC(C)C(c2ccccc2)N2CCOCC2)cc1 (stereo not given) | i | ? | i | nt | 15µM
SMILES | Sm TGR inh | Pf growth 48h | AMA1-RON2 inh | NS1 function inh | Pf growth 96h
O=C(N1CCOCC1)C1(c2ccccc2)CCCCC1 | i | i | i | i | i
N#CC(C#N)=Cc1ccc(OCC(=O)N2CCOCC2)cc1 | 2.51µM | ? | i | nt | ?
CCOC(=O)c1c(C)[nH]c(C)c1S(=O)(=O)N(C)CC(=O)Nc1cccc(C)n1 | i | i | i | i | i
COc1ccccc1/C=c1\sc2nc(-c3ccco3)nn2c1=O | 11µM | i | ? | ? | ?
Cc1cccc(Nc2ccc(S(=O)(=O)N3CCOCC3)cc2[N+](=O)[O-])c1 | i | i | ? | nt | ?
O=[N+]([O-])c1c(NCCCO)cc(Sc2ccc(Cl)cc2)c2nonc12 | 5.6µM | ? | i | i | i
O=C(NC(N1CCCC1)C(Cl)(Cl)Cl)c1ccccc1 (stereo not given) | 3.5µM | i | i | i | i
Cc1ccc(-n2c(SCC(=O)Nc3cc(C)on3)nc3c(c2=O)SC(C)C3)cc1 (stereo not given) | i | 0.828µM | i | i | ?
COC(=O)c1cc(OC)c(OC)cc1NC(=S)NC(=O)c1ccco1 | 11µM | i | i | i | i
Oc1c(Br)cc(Br)cc1Oc1ccc(Br)cc1Br | ? | ? | nt | i | 14.7µM
O=C(NCc1ccncc1)C(=O)Nc1nc2ccccc2s1 | i | i | i | i | i
Cc1cc(NNC(=O)c2cccc(C(F)(F)F)c2)nc2c1c(C)nn2C | i | i | i | i | i
CCn1c(SCC#N)nc2ccccc2c1=O | i | i | i | i | i
N#CC1=C(N)Oc2c(c(=O)oc3ccccc23)C1c1ccc(OC(=O)N2CCOCC2)cc1 (stereo not given) | ? | 9.28µM | i | i | 11.7µM
N#CCSc1nc2ccccc2c2nc3ccccc3n12 | i | ? | i | i | 7.4µM
COC(=O)c1ccc(NC(=O)C(=O)N2CCN(C(=S)Nc3ccc(OC)cc3)CC2)cc1 | i | ? | i | i | ?
CCCc1cc(=O)oc2c3c(c4c(c12)OC(C)(C)C=C4)OC(C)C(C)C3O (stereo not given) | i | ? | i | i | 10µM
Cc1ccc2nc(-c3ccccc3)cc(C(=O)NCCCn3ccnc3)c2c1 | i | 13µM | i | i | ?
CN1C(=O)C(=O)/C(=C(/O)c2ccc(Br)cc2)C1c1cccc([N+](=O)[O-])c1 (stereo not given) | i | i | i | i | i
C=CCSc1nc2ccccc2n2cnnc12 | i | i[0.00184 µM] | i | i | i
CC1CCC(NS(=O)(=O)c2ccc(N3CCCC3=O)cc2)CC1 (stereo not given) | i | i | i | i | i
O=C(NC1CCSc2ccccc21)c1ccc(C(F)(F)F)cc1 (stereo not given) | i | i | i | i | ?
CC1CCC(C(C)C)C(OCC(O)CN2CCN(Cc3ccccc3)CC2)C1 (stereo not given) | i | 12µM | i | i | ?
Cc1cc2oc(=O)cc(CN3CCOCC3)c2c(C)c1Cl | i | i | i | i | i
CCN1CCCC1CNC(=O)C(=O)NC(C)c1ccccc1 (stereo not given) | i | i | i | i | 12µM
SMILES | Sm TGR inh | Pf growth 48h | AMA1-RON2 inh | NS1 function inh | Pf growth 96h
COc1ccc2ccc(O)c(CN3CCN(S(=O)(=O)c4cc([N+](=O)[O-])ccc4C)CC3)c2c1 | 1.58µM | ? | i | nt | ?
O=C(NCCCn1ccnc1)c1cc(-c2ccncc2)nc2ccccc12 | i | i | i | nt | i
Oc1c(CN2CCc3ccccc3C2)cc(Cl)c2cccnc12 | i | nt | i | i | i
O=C(Nc1ccc2ccccc2c1)c1nn(C23CC4CC(CC(C4)C2)C3)cc1Br | i | ? | i | i | ?
Cc1[nH]c2ccccc2c1/C=C/c1nc2ccccc2c(=O)n1CCO | i | 9.28µM | i | i | i[1.15 µM]
Brc1ccccc1C1=Nn2c(nnc2-c2ccco2)SC1 | i | i | i | i | i
Cc1ccc(C(=O)C(NC(=O)c2ccco2)N2CCOCC2)cc1 (stereo not given) | i | i | i | i | i
COc1ccccc1/C=C/C(=O)c1c2c(c(C)[nH]c1=O)CCCC2 | 45µM | ? | i | i | ?
